Shown are actives, neighbours in structure and some others; about 4% of the full set was active somewhere.
MazF activator: MazEF (E. coli) toxin RNase activation | FAM/BHQ RNA-DNA oligo cleavage fluorescence, 5 h | activation, % at 20 µM | AID 504720 | P0AE70 | 350,000 tested, 0.32% active; in the data active = activation above about 50%
Target sequence (P0AE70 whole entry, looked up): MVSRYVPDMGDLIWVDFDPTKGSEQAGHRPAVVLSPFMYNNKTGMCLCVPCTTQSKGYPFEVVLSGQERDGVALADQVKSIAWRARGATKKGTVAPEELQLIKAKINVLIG
GDH-TPI counter: counter-screen for M. tuberculosis FBA inhibitors: GDH-TPI coupled enzymes; GDH-TPI coupled enzyme counterscreen, NADH absorbance; inhibition, % at 4.8 µM; 360,000 tested, 1.2% active
CCHF vOTU inh-1: CCHFV vOTU protease inhibition | Pep-AMC fluorescence | inhibition, % at 11.5 µM | 370,000 tested, 0.55% active | AID 651958
Mtb FBA inh: Mtb fructose-bisphosphate aldolase inhibition | 360,000 tested, 2.3% active | P9WQA3 | purified M. tuberculosis FBA, fluorescence read-out | inhibition, % at 1 µM; in the data active = inhibition above about 27%
Target sequence (P9WQA3 whole entry, looked up): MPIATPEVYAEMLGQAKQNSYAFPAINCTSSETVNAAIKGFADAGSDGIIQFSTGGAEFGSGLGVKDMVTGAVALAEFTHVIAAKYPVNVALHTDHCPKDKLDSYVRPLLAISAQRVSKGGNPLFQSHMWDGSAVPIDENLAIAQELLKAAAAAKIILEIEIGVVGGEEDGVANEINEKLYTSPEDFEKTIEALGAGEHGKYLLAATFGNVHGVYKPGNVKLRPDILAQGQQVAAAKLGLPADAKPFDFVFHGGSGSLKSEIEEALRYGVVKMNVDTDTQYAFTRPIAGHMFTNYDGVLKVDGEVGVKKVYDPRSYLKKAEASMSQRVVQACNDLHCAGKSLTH
Mtb betalactam: beta-lactam sensitization of Mtb H37Rv | M. tuberculosis H37Rv growth with meropenem, percent inhibition | inhibition, % at 25 µM | 330,000 tested, 0.27% active | AID 434955; call rule not given here;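 also: growth measured after seven days incubation then overnight dye step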
CCHF vOTU inh-2: CCHFV vOTU protease inhibition, confirmation | shares compounds with CCHF vOTU inh-1 | Recombinant CCHFV vOTU, Pep-AMC fluorescence | inhibition, % at 11.5 µM | 1,900 tested, 17% active | AID 686976
Numbers stand for hits; n = inactive; x = not tested or not shown. Rule as the data show it, unless noted: active = inhibition above about 30%; inactive = the rest.

SMILES	MazF activator	GDH-TPI counter	CCHF vOTU inh-1	Mtb FBA inh	Mtb betalactam	CCHF vOTU inh-2
CC1OC(Nc2cccc3ccccc23)C(O)C(O)C1O (stereo not given)	n	n	65	n	n	n
O=C(N/N=C/C=C\c1ccccc1[N+](=O)[O-])c1ccncc1	n	n	n	n	n	x
CCCC(=O)Nc1ccc(-c2nc3cc(C)c(C)cc3o2)c(O)c1	n	n	n	n	n	x
Cc1c(C=O)c(Cl)n(C)c(=O)c1C#N	n	n	68.2	n	n	109.6
O=[N+]([O-])c1cc(O)c(O)c([N+](=O)[O-])c1	n	n	n	n	n	x
O=C(N[C@H](C(=O)N1CCC[C@H]1C(=O)NCCc1ccccc1Cl)c1ccccc1)c1ccco1	x	x	n	x	x	x
CCCCCCCCN1C(=O)[C@@H](CC(=O)NCCCOCCCC)C[C@@]2(C(=O)OC)C1=C[C@H](C(C)C)O[C@@H]2C1CC1	x	x	35	x	x	37
COCCn1cc(C(=O)NCc2cccs2)c2c3ccccc3n(C)c2c1=O	n	n	n	n	x	x
CC(=O)Nc1cc(-c2ccccc2N(C)C)cn2c(-c3cccc(C(F)(F)F)c3)cnc12	x	n	33.6	n	x	n
O=C(Nc1nc2ncccn2c1-c1ccc(F)cc1)c1ccccc1	x	x	n	x	x	x
C=C(C)COc1ccc(-c2nc(N)ncc2-c2ccc(OC)cc2)c(O)c1	x	x	30	x	x	n
CC(NS(=O)(=O)c1c(N)n(C)c(=O)n(C)c1=O)c1ccccc1 (stereo not given)	n	n	30	n	n	n
O=C1NC[C@H](Cc2ccccc2)N(C[C@@H]2CCCN2C[C@H](Cc2ccccc2)N2C[C@H](Cc3ccccc3)N(CC3CCCCC3)C(=O)C2=O)C1=O	x	x	30	n	x	n
CC(C)[C@H](NC(=O)c1ccc(Cl)c(Cl)c1)C(=O)N1CCC[C@H]1C(=O)NCCc1ccccc1Cl	x	x	n	x	x	x
COc1ccccc1/C=N/NC(=O)c1ccc(=O)n(C)c1	n	n	31	n	n	n
C[n+]1c(-c2ccccc2)cc2c(=Cc3ccccc3)c3ccccc3n21	n	n	83	n	x	78
CN(C)CCCNC(=O)c1c(N)[nH]c(C(=O)c2ccc(Br)cc2)c1-c1ccc(Br)cc1	x	x	n	x	x	x
O=C1C(N2CCOCC2)=C(n2nnc3ccccc32)C(=O)c2ccccc21	n	n	104	n	n	98
O=C(N/N=C/c1cccs1)c1cccc(NC(=O)c2ccccc2Cl)c1	n	n	n	n	n	x
O=C(NC1CCCC1)c1ccc(CS(=O)Cc2ccccc2Cl)o1 (stereo not given)	n	n	34.4	n	n	n
CC1OC2CC(=O)OC2C2=C1C(=O)c1c(O)cccc1C2=O (stereo not given)	x	n	97.7	n	x	91.1
CCOC(=O)N1CCN(C(=O)C[C@@H]2C[C@]3(C(=O)OCC)CCC4=C3N(CCC4)C2=O)CC1	x	x	n	x	x	x
O=C(/C=C/c1ccccc1)Nc1cc(NC(=O)/C=C/c2ccccc2)cc(C(=O)O)c1	n	n	36	n	n	n
Cc1cccc(C(=O)N[C@@H](C)C(=O)N2CCN(c3ncccn3)CC2)c1	n	n	34	n	n	n
O=C(CSCc1ccc(Br)cc1)N1CCCC1	n	n	n	n	n	x
SMILES	MazF activator	GDH-TPI counter	CCHF vOTU inh-1	Mtb FBA inh	Mtb betalactam	CCHF vOTU inh-2
O=[N+]([O-])c1ccc(N2CCN(CCO)CC2)c2ncccc12	n	n	n	n	n	x
Cc1ccc(C(=O)NC2(O)C(=O)c3ccccc3C2=O)cc1C	n	n	49.2	n	n	n
CCCCCCSC1=C(C#N)C(=O)NC2(CCCCC2)S1	n	n	35.2	n	n	n
CCC(C(=O)Nc1ccccc1N1CCCC1)c1cccc(OC)c1 (stereo not given)	x	x	n	x	x	x
Cc1[nH]c(=S)c(C#N)c(C)c1Cc1ccccc1	n	n	n	n	n	x
CCN1/C(=C/c2ccc3cc(C)ccc3[n+]2CC)Sc2ccccc21	69	n	31	n	n	n
O=C(NC1(O)C(=O)c2ccccc2C1=O)c1ccc(C(F)(F)F)cc1	n	n	81.2	n	n	34.7
COc1ccc2noc3c2c1C(=O)c1ccccc1-3	x	n	64	n	n	104
Cc1ccccc1S(=O)(=O)N1[C@@H](c2ccc(Cl)cc2)C(C(=O)O)=CC[C@H]1c1ccc(Cl)cc1	n	n	32	n	n	n
O=C1NCCCC2c3cc(O)c4ccccc4c3OC12N1CCCCC1 (stereo not given)	x	x	92	x	n	n
O=C(Nc1ccc(N2CCCC(O)C2)cc1)c1snc2c(=O)[nH]cnc12 (stereo not given)	n	n	n	n	n	x
O=c1[nH]c(=S)[nH]c2c1C(c1cccc(C(F)(F)F)c1)OC(CCc1ccccc1)C2 (stereo not given)	x	x	42.1	x	x	n
COc1ccc2c(C)cc(SCC(=O)NC3CCCC3)nc2c1	n	n	n	n	n	x
C#CCNC(=O)C[C@H]1C[C@@]2(C(=O)OC)C(=C[C@H](C(C)C)O[C@@H]2C2CC2)N(CCCCCCCC)C1=O	x	x	39	x	x	n
O=c1cn[nH]c2ccccc12	n	n	n	n	n	x
O=C(COC(=O)C1CCN(c2ccc(C(F)(F)F)cn2)CC1)NCc1ccccc1	n	n	35	n	n	n
COc1cc(CNCc2ccccc2)c(Br)cc1OC1CCCC1	n	n	31	n	n	n
CC1=C(C(=O)OCC(C)C)C2(O)C(=O)c3ccccc3C2(O)N1 (stereo not given)	n	n	30	n	n	n
O=C1CC(C(=O)Nc2ccc(C(=O)O)cc2)C(c2ccccc2)O1 (stereo not given)	n	n	n	n	n	x
C[C@@H](CO)N(Cc1cn(Cc2ccccc2)nn1)S(=O)(=O)c1ccc(F)cc1Br	x	x	n	x	x	x
O=C(NCc1ccc(Cl)c(Cl)c1)c1cc(C2CCCCN2C(=O)C2CCCCC2)on1 (stereo not given)	x	n	31	n	x	n
CC(C)[n+]1ccn(C2=C([O-])c3ccccc3C(=O)/C2=N\S(=O)(=O)c2ccccc2)c1	n	n	32.9	n	n	31.0
CCO/C=C1/C(=O)N(C)C(=O)c2cc(OC)ccc21	n	n	78.3	n	n	77.3
COc1cccc(CN(C)C(=O)c2cccc(S(=O)(=O)NCc3ccccc3)c2)c1OC	n	n	n	n	n	x
CC1(C)OC(c2ccccc2)=C/C(=C/C=C2C(=O)NC(=O)NC2=O)O1	n	n	30	n	n	n
Cc1oc2c(C)c3oc(=O)c(CCC(=O)NCCCN4CCCC4=O)c(C)c3cc2c1C	n	n	n	n	n	x
O=C(O)c1cccc(S(=O)(=O)Nc2ccccc2Cc2ccccc2)c1	n	n	n	n	n	x
C=CCn1c2ccccc2c2nnc(SCCCn3c(=O)[nH]c4ccccc43)nc21	n	n	30.9	n	x	n
CC(=O)Oc1ccccc1C(=O)NC(C)CCc1ccccc1 (stereo not given)	n	n	n	n	n	x

Screens: PubChem BioAssay, several laboratories
